“And” between values parts separate entries of the source, which are not always exact repeats. Equal entries are not always repeated.
Key:
[1] = molecular target: T1, 3-phosphoinositide-dependent protein kinase 1 (Homo sapiens) (UniProt O15530); conditions: at 0.1 µM;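 note: values are mean inhibition of PDK1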
T1 sequence (whole entry): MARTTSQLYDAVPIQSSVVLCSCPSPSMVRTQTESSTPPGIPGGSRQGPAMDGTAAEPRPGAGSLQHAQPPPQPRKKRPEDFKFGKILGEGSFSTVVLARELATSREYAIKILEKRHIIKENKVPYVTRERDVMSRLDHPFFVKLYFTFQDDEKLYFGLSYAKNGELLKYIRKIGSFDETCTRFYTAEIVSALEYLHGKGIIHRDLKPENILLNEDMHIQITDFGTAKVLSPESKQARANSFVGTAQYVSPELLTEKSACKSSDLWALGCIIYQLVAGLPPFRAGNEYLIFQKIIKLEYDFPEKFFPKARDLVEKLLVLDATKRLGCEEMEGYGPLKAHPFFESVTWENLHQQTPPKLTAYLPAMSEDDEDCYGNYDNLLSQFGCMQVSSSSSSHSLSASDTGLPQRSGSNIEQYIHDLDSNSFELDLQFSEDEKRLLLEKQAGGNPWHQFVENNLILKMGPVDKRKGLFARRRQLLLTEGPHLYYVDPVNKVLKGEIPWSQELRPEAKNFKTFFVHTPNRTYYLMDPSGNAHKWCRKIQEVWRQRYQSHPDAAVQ

[2] = molecular target: cAMP-dependent protein kinase catalytic subunit alpha (Homo sapiens) (UniProt P17612); conditions: at 0.1 µM
[3] = molecular target: cAMP-dependent protein kinase catalytic subunit alpha (Homo sapiens) (UniProt P17612); conditions: at 1 µM
[4] = molecular target: Protein kinase C alpha type (Homo sapiens) (UniProt P17252); conditions: at 0.1 µM
[5] = molecular target: Protein kinase C alpha type (Homo sapiens) (UniProt P17252); conditions: at 1 µM
[6] = molecular target: Protein kinase C beta type (Homo sapiens) (UniProt P05771); conditions: at 0.1 µM
[7] = molecular target: Protein kinase C beta type (Homo sapiens) (UniProt P05771); conditions: at 1 µM
[8] = molecular target: Protein kinase C eta type (Homo sapiens) (UniProt P24723); conditions: at 0.1 µM
[9] = molecular target: Protein kinase C eta type (Homo sapiens) (UniProt P24723); conditions: at 1 µM
[10] = molecular target: Protein kinase C gamma type (Homo sapiens) (UniProt P05129); conditions: at 0.1 µM;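 note: values are mean percent inhibition of PKC gamma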

Sequence of Protein kinase C eta type (Homo sapiens) (P24723 whole entry): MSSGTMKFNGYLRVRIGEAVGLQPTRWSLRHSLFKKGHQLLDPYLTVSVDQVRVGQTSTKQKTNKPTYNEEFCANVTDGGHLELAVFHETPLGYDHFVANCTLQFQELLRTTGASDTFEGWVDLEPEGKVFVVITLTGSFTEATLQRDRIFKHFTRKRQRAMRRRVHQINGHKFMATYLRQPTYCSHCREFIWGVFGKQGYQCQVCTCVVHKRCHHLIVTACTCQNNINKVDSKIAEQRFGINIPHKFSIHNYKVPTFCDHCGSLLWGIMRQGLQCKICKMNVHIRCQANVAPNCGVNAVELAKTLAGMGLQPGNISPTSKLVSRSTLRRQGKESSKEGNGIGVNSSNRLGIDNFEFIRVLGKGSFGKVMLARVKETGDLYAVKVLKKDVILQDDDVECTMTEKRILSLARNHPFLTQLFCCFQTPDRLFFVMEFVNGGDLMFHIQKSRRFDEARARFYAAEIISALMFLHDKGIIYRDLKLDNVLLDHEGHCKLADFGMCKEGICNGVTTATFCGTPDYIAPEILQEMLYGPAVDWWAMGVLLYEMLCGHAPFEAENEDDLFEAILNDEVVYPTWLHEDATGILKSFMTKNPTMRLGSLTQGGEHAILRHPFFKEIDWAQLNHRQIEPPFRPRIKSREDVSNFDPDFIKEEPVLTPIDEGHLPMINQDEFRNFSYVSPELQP
Sequence of Protein kinase C beta type (Homo sapiens) (P05771 2-671 limits assumed): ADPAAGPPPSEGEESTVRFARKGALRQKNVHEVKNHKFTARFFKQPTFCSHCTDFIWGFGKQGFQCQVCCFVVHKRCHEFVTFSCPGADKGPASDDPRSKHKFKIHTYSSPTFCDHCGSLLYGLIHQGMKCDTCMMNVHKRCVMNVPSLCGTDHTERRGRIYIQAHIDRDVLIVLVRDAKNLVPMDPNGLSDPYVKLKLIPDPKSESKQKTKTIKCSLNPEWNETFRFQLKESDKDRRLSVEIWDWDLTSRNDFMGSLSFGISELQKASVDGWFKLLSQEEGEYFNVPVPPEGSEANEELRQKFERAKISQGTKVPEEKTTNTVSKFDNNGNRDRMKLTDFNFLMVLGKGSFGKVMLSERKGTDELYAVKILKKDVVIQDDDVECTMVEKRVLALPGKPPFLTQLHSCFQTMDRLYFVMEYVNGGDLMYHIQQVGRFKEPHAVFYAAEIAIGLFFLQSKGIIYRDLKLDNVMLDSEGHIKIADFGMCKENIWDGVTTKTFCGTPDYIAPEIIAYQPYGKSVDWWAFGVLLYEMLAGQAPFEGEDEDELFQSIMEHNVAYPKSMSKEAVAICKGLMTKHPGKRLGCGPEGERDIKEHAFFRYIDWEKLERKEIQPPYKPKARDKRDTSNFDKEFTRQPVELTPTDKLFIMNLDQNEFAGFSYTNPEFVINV

| SMILES | inhibition [1] | inhibition [2] | inhibition [3] | inhibition [4] | inhibition [5] | inhibition [6] | inhibition [7] | inhibition [8] | inhibition [9] | inhibition [10] |
| --- | --- | --- | --- | --- | --- | --- | --- | --- | --- | --- |
| Cn1c(-c2nonc2N)nc2cnccc21 | 4.21% | 2.05% | 6.79% | 0.48% | 2.7% | 7.33% | 36.2% | 6.3% | 29.4% | 1.7% |
| c1cnn2ncc(-c3ccnc(NCCCN4CCOCC4)n3)c2c1 | 1.41% | 2.68% | 5.3% | 0.87% | 2.26% | 2.73% | 5.57% | 3.67% | 2.05% | 3.52% |
| O=C(O[C@H]1CN[C@H](C#Cc2cc3ncnc(Nc4ccc5c(ccn5Cc5cc(F)ccc5F)c4)c3s2)C1)N1CCOCC1 | 2.16% | 1.86% | 1.48% | 0.78% | 2.63% | 1.59% | 1.27% | 5.63% | 3.54% | 1.38% |
| Cc1nnc(-c2cccc(-c3ccc(C(=O)NCC4CC4)cc3)c2)o1 | 2.18% | 1.83% | 2.07% | 0.65% | 1.45% | 2.27% | 3.52% | 3.46% | 6.75% | 1.76% |
| CC1=C(C(=O)Nc2ccc3[nH]ncc3c2)C(c2ccc(F)cc2)N=C(c2ccc(C(F)(F)F)nc2)N1 (stereo not given) | 2.62% | 3.58% | 20.9% | 1.25% | 2.09% | 0.07% | -0.53% | 2.89% | 2.1% | 0.54% |
| CS(=O)(=O)CCNCc1ccc(-c2ccc3ncnc(Nc4ccc(OCc5ccccc5)cc4)c3c2)o1 | 1.7% | 2.17% | 2.45% | 0.5% | 1.49% | 1.41% | 0.21% | 3.12% | 3.6% | 2.13% |
| NS(=O)(=O)c1cccc(N/C=C2\C(=O)Nc3ccccc32)c1 | 4.6% | 2.79% | 1.62% | 0.98% | 2.84% | -0.22% | 2.02% | 1.78% | 3.72% | 0.43% |
| O=C(Nc1n[nH]c2nnc(-c3cccnc3)cc12)C1CC1 | -0.25% | -0.44% | 0.38% | -0.19% | 2.33% | -0.7% | 0.6% | -1.43% | 2.91% | -0.5% |
| CS(=O)(=O)Nc1ccc(-c2ccc3c(NC(=O)C4CC4)n[nH]c3c2)cc1 | 2.46% | 1.42% | 1.85% | 1.17% | 1.78% | -0.7% | 0.21% | 4.05% | 1.11% | 2.49% |
| CNC(=O)c1sc(-n2cnc3cc(OC)c(OC)cc32)cc1OCc1ccccc1C(F)(F)F | 1.81% | 2.01% | 2.29% | 0.09% | 0.93% | 1.29% | -0.63% | 3.69% | 1.55% | 5.06% |
| O=C(O[C@H]1CN[C@H](C#Cc2cc3ncnc(Nc4ccc5c(cnn5Cc5ccccc5)c4)c3s2)C1)N1CCOCC1 | -1.36% | 0.31% | 1.15% | 0.54% | -0.04% | -0.18% | -6.28% | -1.67% | -2.51% | 1.56% |
| NS(=O)(=O)c1ccc(N/N=C2\C(=O)Nc3ccc(C(=O)NCc4ccncc4)cc32)cc1 | 10.9% | 5.56% | 8.91% | 0.49% | 2.27% | -0.39% | 5.08% | 6.25% | 4.31% | 1.42% |
| CNC(=O)c1ncccc1Nc1nc(Nc2cc3c(cc2OC)CCCN3C(=O)CN(C)C)nc2[nH]ccc12 | 3.18% | 1.72% | 2.56% | 1.68% | 10.7% | 1.41% | 1.37% | 2.78% | 1.52% | 5.68% |
| c1ccc(-c2n[nH]cc2-c2ccnc(-c3ccc(OCCn4ccnc4)cc3)c2)nc1 | 0.22% | 0.39% | 4.32% | 0.35% | 0.47% | 0.31% | 0.68% | -2.29% | -0.53% | 0.17% |
| CS(=O)(=O)CCNCc1ccoc1-c1ccc2ncnc(Nc3ccc(OCc4ccccc4)cc3)c2c1 | 1.23% | 1.55% | 1.02% | -0.16% | 0.23% | -0.13% | -4.5% | 1.81% | -0.91% | 0.57% |
| Nc1nccc(-c2c(-c3ccc(F)cc3)ncn2C2CCNCC2)n1 | -3.23% and 1.39% | -0.37% and 3.2% | 20.2% and 30.2% | 1.33% and 2.68% | 21.7% and 29% | 1.41% and 3.25% | 17.9% and 21.4% | -2.01% and 0.32% | 0.29% and 1.78% | -1.71% and 0.92% |
| COC(=O)Nc1nc2cc(Oc3ccc(NC(=O)Nc4ccccc4)cc3)ccc2[nH]1 | 1.31% | 2.49% | 2.15% | -0.02% | 0.51% | 1.53% | 2.12% | 2.8% | 6.1% | 0.41% |
| CC1(C)CC(n2cnc(-c3ccc(F)cc3)c2-c2ccnc(N)n2)CC(C)(C)N1 | 0.82% | 0.29% | 4.01% | 0.96% | 2.63% | 1.89% | 3.35% | 1.68% | -2.97% | -2.6% |
| N#Cc1ccc2c(-c3ccnc(NC4CC4)n3)c(-c3ccc(F)cc3)nn2c1 | 0.01% | 1.59% | 0.4% | 0.15% | 1.24% | -1.19% | -0.72% | 2.95% | 0.36% | 1.4% |
| Cc1cc(O)cc(C)c1/C=C/c1cncc(C(=O)OC(C)(C)C)c1 | 1.42% | 1.82% | 3.63% | 0.14% | 0.77% | 0.46% | -1.03% | -1.29% | 3.71% | 3.91% |
| CCS(=O)(=O)c1ccc(OC)c(Nc2ncc(-c3cccc(F)c3)o2)c1 | 4.01% | 2.45% | 6.7% | 1.28% | 3.32% | -1.13% | 2.28% | 3.12% | 3.91% | 5.17% |
| N#Cc1cccc(Nc2ncc(-c3ccccc3)o2)c1 | 0.43% | 0.96% | 1.68% | -0.44% | 0.37% | 0.7% | 2.96% | 0.23% | 2% | -0.01% |
| COc1c(C(N)=O)cc(-c2ccc(Cl)cc2)cc1-c1ccc(S(N)(=O)=O)cc1 | 1.2% | 3.03% | 4.3% | 0.59% | 1.5% | 0.62% | 3.84% | 1.17% | 5.18% | 1.45% |
